The supplement of paper PMC11732987, “Enantioselective OTUD7B fragment discovery through chemoproteomics screening and high-throughput optimisation” (Communications Chemistry, 2025)

Experiments:
Assay in all cases: log2 ratio of Biotin-Ahx-Ub-VS probe labelling (fragment/DMSO); higher = less target engagement (more negative = stronger competition), active = hit call of the paper (q ≤ 0.05, log2 ratio ≤ -1)
Conditions in all cases: compound concentration: 200 uM; treatment time: 3 h
USP42 = target: T1, USP42 (UniProt Q9H9J4)
T1 sequence (whole entry): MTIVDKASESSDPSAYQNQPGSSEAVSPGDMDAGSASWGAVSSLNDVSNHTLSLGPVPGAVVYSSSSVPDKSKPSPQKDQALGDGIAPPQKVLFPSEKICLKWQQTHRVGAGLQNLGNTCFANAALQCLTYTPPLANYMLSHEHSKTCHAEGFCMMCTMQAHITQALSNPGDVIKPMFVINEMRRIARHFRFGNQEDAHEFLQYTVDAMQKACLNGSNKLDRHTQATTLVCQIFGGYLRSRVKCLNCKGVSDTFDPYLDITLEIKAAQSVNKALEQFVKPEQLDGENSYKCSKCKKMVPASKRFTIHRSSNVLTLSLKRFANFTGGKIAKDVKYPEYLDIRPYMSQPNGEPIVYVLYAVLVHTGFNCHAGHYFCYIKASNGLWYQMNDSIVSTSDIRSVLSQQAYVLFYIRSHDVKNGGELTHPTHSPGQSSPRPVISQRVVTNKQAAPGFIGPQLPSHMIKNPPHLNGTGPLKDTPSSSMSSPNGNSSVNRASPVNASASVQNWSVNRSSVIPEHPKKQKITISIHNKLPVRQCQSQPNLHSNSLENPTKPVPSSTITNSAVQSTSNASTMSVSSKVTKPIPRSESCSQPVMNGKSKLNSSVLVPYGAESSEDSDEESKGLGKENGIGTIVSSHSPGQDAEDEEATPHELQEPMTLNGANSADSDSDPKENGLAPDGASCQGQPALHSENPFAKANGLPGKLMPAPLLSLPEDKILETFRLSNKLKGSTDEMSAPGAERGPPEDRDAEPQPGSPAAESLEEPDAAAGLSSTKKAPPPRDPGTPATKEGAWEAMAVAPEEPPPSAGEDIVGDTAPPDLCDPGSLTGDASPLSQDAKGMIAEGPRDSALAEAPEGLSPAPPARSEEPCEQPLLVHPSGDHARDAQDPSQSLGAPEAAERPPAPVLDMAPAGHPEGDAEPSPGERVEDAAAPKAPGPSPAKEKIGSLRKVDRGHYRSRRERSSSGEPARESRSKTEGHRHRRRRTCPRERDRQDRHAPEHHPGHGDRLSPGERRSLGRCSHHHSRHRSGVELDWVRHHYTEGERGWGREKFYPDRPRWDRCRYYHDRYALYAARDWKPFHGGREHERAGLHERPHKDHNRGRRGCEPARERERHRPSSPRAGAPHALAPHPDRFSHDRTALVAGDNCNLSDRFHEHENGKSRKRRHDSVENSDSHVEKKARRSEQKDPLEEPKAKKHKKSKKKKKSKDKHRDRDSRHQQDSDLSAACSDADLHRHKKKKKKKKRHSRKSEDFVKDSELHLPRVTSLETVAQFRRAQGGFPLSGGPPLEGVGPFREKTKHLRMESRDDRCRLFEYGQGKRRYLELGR
Method in brief: (§1)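 Triplicate samples of HEK293T lysate, 495 µg each, received fragment at 200 µM or vehicle for 3 h, followed by Biotin-Ahx-Ub-VS (0.5 µM final) for 1 h. After NeutrAvidin enrichment of labelled DUBs and LysC/trypsin digestion, peptides were run by diaPASEF LC-MS/MS. The values are average log2 fragment/vehicle ratios from global-median-normalised Spectronaut label-free quantities, tested by unpaired t-test on proteins having ≥2 unique peptides.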

USP46 = USP46 (UniProt P62068)
USP46, sequence (P62068 whole entry): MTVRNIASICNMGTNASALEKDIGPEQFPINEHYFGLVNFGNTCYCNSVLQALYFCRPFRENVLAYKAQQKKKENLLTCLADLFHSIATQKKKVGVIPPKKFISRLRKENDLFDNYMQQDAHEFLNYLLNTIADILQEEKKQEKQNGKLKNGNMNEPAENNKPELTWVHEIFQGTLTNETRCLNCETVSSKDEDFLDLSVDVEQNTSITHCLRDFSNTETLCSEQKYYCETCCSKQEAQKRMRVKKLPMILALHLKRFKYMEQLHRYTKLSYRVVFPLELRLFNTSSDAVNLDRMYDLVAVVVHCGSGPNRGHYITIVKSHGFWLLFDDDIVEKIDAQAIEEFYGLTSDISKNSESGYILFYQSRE
Method in brief: as §1

USP47 = target: T2, USP47 (UniProt Q96K76)
T2 sequence (whole entry): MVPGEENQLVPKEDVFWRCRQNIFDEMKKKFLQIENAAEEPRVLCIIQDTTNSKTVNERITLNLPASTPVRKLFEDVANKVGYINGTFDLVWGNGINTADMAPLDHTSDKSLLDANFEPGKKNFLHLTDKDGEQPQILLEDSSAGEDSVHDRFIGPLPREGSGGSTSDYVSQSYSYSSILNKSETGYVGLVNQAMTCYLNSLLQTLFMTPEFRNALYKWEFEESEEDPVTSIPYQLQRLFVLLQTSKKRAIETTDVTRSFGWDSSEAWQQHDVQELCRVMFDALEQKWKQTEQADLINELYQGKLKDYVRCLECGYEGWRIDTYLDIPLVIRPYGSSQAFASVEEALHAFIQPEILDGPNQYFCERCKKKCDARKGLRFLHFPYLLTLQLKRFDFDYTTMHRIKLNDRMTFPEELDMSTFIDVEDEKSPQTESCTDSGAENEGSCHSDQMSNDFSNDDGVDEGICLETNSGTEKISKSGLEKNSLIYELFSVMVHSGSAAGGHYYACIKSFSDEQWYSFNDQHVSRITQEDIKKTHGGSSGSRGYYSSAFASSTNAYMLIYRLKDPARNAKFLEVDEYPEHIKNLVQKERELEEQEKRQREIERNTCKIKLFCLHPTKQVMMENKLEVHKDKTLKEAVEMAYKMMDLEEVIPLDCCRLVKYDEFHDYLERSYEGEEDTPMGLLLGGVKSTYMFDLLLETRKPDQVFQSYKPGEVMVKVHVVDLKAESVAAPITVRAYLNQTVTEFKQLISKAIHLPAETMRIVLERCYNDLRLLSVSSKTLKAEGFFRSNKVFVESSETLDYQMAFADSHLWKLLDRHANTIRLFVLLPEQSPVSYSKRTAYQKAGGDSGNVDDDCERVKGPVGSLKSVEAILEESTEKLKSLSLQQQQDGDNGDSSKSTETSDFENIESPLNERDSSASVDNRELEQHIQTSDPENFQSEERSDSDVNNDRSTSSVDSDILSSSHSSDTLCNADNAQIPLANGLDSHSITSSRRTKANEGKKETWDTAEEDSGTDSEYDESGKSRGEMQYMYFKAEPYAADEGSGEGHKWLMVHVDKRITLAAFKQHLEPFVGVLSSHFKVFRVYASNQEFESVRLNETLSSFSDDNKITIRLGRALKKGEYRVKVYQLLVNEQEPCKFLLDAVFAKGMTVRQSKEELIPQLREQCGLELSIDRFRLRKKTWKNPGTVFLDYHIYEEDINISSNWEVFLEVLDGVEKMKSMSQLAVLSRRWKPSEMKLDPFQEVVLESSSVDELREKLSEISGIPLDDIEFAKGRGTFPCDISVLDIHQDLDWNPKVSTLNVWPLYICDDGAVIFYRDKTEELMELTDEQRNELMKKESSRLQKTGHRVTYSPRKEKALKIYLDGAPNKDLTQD
Method in brief: as §1

USP48 = target: T3, USP48 (UniProt Q86UV5)
T3 sequence (whole entry): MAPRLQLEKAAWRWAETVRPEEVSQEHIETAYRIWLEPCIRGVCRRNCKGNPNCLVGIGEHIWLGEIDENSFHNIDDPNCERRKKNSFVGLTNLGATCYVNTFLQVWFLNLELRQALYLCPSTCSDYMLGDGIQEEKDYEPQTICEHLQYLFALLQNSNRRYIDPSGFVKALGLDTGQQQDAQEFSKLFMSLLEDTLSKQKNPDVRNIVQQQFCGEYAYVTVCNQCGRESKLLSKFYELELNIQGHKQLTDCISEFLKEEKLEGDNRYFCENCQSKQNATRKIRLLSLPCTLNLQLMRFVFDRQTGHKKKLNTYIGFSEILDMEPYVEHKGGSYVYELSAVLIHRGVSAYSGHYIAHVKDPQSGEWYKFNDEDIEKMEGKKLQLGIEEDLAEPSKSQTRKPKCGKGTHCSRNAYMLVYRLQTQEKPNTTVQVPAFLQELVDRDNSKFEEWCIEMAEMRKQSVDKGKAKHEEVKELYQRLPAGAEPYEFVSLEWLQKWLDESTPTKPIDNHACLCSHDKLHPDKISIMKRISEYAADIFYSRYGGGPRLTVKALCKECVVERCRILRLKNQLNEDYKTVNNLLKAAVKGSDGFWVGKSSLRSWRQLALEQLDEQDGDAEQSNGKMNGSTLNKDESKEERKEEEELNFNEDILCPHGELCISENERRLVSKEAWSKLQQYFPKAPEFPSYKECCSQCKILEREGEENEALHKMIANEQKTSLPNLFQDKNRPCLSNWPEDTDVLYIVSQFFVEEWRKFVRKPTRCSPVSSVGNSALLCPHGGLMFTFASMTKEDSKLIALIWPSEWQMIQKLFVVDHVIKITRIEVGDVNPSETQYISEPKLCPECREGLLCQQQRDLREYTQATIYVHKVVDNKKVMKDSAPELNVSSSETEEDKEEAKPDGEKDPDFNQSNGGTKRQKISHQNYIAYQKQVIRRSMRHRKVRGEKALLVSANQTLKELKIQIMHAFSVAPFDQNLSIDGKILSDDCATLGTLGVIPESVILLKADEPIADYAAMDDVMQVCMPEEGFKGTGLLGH
Method in brief: as §1

USP5 = target: T4, USP5 (UniProt P45974)
T4 sequence (whole entry): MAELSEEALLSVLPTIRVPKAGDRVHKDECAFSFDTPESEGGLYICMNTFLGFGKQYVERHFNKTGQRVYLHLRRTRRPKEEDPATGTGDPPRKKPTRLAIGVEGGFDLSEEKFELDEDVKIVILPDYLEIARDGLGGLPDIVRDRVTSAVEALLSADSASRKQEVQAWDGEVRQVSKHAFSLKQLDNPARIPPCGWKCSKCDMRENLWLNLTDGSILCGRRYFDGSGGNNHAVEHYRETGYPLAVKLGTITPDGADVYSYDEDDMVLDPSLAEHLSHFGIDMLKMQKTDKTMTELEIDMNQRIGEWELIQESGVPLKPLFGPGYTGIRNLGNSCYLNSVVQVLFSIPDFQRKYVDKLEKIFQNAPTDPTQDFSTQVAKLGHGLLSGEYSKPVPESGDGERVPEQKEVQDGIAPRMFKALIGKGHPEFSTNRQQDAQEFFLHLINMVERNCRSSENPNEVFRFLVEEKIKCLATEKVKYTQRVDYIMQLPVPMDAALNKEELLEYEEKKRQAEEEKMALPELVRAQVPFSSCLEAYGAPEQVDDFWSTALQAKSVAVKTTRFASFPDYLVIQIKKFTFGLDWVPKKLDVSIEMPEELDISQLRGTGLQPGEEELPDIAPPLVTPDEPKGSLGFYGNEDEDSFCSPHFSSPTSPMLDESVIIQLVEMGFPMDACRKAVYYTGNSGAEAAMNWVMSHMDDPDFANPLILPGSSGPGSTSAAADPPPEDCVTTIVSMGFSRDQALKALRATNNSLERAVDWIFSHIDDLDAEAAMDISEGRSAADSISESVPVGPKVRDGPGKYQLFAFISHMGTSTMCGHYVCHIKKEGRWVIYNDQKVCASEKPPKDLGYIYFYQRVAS
Method in brief: as §1

USP54 = USP54 (UniProt Q70EL1)
Method in brief: as §1

USP7 = USP7 (UniProt Q93009)
USP7, sequence (Q93009 whole entry, looked up): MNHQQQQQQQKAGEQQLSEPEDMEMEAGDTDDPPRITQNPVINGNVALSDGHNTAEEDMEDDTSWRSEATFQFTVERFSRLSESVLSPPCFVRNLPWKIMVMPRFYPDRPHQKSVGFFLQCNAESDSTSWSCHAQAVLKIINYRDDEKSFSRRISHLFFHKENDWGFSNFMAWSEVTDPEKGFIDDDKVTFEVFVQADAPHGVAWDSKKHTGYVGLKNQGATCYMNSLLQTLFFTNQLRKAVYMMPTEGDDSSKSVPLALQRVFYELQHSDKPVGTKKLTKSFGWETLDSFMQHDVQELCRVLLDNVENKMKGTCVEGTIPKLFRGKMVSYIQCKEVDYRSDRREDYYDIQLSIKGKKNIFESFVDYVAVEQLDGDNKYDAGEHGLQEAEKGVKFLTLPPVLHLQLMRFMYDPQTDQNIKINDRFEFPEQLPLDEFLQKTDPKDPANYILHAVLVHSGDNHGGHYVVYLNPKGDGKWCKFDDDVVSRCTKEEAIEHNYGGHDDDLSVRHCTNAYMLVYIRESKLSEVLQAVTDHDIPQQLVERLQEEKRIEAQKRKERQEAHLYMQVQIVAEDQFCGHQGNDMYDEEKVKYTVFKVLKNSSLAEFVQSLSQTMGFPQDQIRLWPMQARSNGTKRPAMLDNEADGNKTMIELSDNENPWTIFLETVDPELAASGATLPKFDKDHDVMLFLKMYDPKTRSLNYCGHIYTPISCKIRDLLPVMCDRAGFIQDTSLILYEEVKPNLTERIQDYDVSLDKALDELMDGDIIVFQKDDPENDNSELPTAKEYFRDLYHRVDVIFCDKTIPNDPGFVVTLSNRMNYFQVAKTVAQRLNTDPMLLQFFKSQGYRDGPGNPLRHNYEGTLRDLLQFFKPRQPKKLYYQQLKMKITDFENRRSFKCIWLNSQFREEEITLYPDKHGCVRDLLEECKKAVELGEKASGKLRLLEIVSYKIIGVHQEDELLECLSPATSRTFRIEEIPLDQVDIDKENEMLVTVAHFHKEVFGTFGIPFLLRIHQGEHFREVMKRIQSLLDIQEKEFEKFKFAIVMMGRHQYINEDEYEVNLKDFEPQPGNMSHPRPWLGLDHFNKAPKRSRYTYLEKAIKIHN
Method in brief: as §1

USP8 = target: T5, USP8 (UniProt P40818)
T5 sequence (whole entry): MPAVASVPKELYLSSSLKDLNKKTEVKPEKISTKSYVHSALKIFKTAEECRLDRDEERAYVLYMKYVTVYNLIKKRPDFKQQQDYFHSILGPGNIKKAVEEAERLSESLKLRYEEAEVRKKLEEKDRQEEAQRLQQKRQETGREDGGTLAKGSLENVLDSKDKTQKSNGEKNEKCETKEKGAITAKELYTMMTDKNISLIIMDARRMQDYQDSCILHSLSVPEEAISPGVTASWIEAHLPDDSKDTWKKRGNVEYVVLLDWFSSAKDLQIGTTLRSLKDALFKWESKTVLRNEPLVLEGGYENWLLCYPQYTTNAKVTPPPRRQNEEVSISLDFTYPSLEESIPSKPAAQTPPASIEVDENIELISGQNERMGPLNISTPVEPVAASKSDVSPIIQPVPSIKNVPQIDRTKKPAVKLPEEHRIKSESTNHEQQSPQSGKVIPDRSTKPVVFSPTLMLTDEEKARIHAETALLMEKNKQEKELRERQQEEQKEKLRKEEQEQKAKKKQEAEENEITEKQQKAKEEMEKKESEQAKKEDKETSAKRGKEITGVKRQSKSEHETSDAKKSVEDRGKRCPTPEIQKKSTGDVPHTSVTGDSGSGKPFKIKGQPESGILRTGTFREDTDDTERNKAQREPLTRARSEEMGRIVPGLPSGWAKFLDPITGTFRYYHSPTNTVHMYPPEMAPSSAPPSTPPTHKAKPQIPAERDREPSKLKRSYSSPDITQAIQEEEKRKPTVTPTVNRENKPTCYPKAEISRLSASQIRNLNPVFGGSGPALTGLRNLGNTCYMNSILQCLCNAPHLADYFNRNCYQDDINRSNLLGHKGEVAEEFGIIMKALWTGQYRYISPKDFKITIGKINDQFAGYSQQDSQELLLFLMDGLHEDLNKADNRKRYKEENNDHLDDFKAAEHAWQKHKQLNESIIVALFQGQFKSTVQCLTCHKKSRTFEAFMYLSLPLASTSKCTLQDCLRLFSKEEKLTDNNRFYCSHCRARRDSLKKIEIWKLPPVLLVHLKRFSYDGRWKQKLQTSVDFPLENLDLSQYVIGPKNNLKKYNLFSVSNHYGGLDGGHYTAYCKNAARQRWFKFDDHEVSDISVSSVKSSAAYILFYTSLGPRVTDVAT
Method in brief: as §1

USP9X = USP9X (UniProt Q93008)
USP9X, sequence (Q93008 whole entry): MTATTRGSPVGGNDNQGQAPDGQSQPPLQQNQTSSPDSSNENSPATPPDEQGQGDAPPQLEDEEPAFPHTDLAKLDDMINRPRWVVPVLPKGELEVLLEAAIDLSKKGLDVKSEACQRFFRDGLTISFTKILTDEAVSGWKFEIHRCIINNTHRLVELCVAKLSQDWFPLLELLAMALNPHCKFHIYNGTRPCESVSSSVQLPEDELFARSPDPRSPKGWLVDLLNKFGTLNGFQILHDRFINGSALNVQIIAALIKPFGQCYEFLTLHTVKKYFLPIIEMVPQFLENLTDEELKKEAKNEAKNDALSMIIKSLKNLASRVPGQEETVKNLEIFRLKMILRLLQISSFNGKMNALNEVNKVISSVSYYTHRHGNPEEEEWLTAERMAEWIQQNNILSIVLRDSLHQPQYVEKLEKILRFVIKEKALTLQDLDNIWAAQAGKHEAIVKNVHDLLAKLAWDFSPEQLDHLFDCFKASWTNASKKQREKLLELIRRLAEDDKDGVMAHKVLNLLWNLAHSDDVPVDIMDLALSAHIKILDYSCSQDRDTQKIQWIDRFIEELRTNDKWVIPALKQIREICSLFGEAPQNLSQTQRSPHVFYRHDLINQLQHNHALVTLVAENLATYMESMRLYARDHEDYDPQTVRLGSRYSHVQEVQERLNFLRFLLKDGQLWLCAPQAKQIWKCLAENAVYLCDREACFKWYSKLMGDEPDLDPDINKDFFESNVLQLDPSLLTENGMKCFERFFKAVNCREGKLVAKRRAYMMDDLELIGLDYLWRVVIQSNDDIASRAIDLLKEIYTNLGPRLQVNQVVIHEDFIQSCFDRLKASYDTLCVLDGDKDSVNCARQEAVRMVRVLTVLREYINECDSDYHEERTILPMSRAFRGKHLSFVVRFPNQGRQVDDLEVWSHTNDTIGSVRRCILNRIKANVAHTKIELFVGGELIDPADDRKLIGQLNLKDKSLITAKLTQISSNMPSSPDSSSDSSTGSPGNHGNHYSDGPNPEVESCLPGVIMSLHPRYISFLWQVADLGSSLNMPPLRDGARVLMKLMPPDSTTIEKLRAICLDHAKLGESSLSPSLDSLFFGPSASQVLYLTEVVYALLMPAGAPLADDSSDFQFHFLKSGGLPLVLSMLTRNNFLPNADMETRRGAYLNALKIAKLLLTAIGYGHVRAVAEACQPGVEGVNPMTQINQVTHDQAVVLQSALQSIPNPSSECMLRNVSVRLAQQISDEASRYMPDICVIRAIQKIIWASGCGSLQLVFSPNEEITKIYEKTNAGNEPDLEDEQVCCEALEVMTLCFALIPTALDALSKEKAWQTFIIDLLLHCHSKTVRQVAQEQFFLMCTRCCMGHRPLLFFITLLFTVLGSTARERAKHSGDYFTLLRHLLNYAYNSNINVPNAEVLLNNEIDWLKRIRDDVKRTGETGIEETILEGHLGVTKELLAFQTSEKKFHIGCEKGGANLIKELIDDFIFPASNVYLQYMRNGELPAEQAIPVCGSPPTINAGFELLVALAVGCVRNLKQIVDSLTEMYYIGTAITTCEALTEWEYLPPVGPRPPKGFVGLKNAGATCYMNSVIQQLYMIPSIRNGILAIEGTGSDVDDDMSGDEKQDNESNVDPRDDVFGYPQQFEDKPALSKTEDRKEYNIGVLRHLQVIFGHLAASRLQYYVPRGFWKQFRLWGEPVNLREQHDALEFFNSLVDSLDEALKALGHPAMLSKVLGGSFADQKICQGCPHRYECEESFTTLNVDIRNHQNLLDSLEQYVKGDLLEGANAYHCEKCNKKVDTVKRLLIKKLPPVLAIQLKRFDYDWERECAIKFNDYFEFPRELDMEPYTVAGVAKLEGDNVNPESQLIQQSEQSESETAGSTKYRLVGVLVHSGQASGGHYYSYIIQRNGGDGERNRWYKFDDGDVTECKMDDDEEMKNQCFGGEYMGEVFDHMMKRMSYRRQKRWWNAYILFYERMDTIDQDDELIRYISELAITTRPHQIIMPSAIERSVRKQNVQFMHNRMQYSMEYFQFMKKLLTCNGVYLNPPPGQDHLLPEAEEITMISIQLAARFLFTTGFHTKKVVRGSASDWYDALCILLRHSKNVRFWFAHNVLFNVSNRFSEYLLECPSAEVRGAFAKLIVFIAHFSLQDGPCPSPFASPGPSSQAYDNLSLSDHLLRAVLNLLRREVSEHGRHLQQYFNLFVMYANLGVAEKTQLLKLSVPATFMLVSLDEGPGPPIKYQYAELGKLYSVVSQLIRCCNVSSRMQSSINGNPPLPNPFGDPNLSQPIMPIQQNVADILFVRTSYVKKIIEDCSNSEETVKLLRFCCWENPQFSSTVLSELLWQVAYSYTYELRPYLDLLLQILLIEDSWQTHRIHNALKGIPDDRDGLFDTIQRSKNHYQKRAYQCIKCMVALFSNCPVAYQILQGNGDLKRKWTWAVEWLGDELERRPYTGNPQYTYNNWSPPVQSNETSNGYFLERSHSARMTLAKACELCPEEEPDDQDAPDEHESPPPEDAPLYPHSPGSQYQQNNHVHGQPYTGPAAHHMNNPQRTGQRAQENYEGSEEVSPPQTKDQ
Method in brief: as §1

UniProt O00487 = target: UniProt O00487
UniProt O00487, sequence (O00487 whole entry): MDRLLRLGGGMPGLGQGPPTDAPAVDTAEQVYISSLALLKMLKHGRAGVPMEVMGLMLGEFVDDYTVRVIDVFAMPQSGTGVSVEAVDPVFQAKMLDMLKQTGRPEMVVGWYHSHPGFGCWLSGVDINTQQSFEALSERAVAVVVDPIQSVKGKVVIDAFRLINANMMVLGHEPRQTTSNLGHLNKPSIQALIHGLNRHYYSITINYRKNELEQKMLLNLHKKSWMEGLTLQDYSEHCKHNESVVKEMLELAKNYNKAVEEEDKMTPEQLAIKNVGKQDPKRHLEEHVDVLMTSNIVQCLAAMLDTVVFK
Method in brief: as §1

Measured: log2 ratio of Biotin-Ahx-Ub-VS probe labelling

Cl.O=C(CCl)NC1(c2ncccn2)CCC1
inactive: USP42 0.259 | USP46 0.267 | USP47 -0.186 | USP48 -0.0959 | USP5 -0.174 | USP54 -0.292 | USP7 -0.0088 | USP8 -0.47 | USP9X 0.117 | UniProt O00487 0.0465
